The supplement of paper PMC10849652
The full data set covers some 7,900 targets. This sample favours those with a hit. About 0.6% of all pairs of compound and target were hits.

Key:
Test in all cases: log2 fold change, soluble protein after heating vs DMSO (PISA); higher = thermal stabilisation; K562 cells, 10 uM, 30 min; active = over 0.2 and 3.5 SD of the protein, either way, in both replicates (recomputed)
[1] = compound: CC1=C(C=C(C=C1)NC(=O)C2=CC(=CC=C2)C(C)(C)C#N)NC3=CC4=C(C=C3)N=CN(C4=O)C
How it was run: (§1)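 Aliquots of K562 cells (2×10^6 cells/mL) treated with 10 μM compound for 30 min were heated for 3 min over 48°C-58°C. After pooling and extraction in PBS with 0.5% NP-40 at 4°C, soluble protein from a 21,000xg, 90 min spin was quantified by TMTpro 16plex LC-MS/MS with channel sums equalised. Thermal stability is expressed against control samples, from duplicates, as a log2 fold change.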

[2] = compound: CC1=C(C=C(C=C1)NC(=O)C2=CC(=CC=C2)N(C)C)NC(=O)C3=CC=C(C=C3)O
How it was run: as §1

[3] = compound: CC1=CC=C(C=C1)SC2=C3C=C(SC3=CN=C2)C(=O)N
How it was run: as §1

[4] = compound: CC1=NC(=CC=C1)C2=C(N=C(N2)C(C)(C)C)C3=CC4=NC=CN=C4C=C3
How it was run: as §1

Nexturastat A = compound: CCCCN(Cc1ccc(C(=O)NO)cc1)C(=O)Nc1ccccc1 [Nexturastat A]
How it was run: as §1

vemurafenib = compound: CCCS(=O)(=O)Nc1ccc(F)c(C(=O)c2c[nH]c3ncc(-c4ccc(Cl)cc4)cc23)c1F [vemurafenib]
How it was run: as §1

[5] = compound: CCCS(=O)(=O)Nc1ccc(F)c(C(=O)c2c[nH]c3ncc(Cl)cc23)c1F
How it was run: as §1

[6] = compound: CCCc1cc(C)[nH]c(=O)c1CNC(=O)c1cc(-c2ccnc(N3CCN(C)CC3)c2)cc2c1cnn2C(C)C
How it was run: as §1

givinostat = compound: CCN(CC)Cc1ccc2cc(COC(=O)Nc3ccc(C(=O)NO)cc3)ccc2c1 [givinostat]
How it was run: as §1

barasertib = compound: CCN(CCCOc1ccc2c(Nc3cc(CC(=O)Nc4cccc(F)c4)[nH]n3)ncnc2c1)CCOP(=O)(O)O [barasertib]
How it was run: as §1

Measured: log2 fold change

PYGL (UniProt P06737)
inactive: [1] -0.105 | [2] 0.011 | [3] 0.011 | [4] 0.006 | Nexturastat A -0.018 | vemurafenib -0.009 | [5] 0.003 | [6] -0.015 | givinostat 0.012 | barasertib -0.01

PSMA3 (UniProt P25788)
UniProt P25788, sequence (P25788 whole entry, looked up): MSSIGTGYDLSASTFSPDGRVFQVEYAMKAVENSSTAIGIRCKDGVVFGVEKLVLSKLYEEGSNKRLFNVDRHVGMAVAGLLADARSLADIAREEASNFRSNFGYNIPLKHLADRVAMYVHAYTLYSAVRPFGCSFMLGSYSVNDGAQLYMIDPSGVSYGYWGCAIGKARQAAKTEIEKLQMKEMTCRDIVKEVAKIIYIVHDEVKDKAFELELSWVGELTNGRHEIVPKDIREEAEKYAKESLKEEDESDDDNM
inactive: [1] 0.01 | [2] 0.027 | [3] -0.025 | [4] 0.013 | Nexturastat A -0.039 | vemurafenib -0.001 | [5] -0.019 | [6] -0.011 | givinostat -0.011 | barasertib -0.034

PRMT3 (UniProt O60678)
inactive: [1] 0.016 | [2] -0.025 | [3] 0.044 | [4] 0.076 | Nexturastat A -0.026 | vemurafenib 0.056 | [5] 0.055 | [6] 0 | givinostat -0.013 | barasertib 0.035

PPIL4 (UniProt Q8WUA2)
inactive: [1] 0.006 | [2] -0.02 | [3] -0.06 | [4] -0.007 | Nexturastat A 0.145 | vemurafenib 0.001 | [5] 0 | [6] 0.04 | givinostat 0.045 | barasertib 0

PRPF38A (UniProt Q8NAV1)
UniProt Q8NAV1, sequence (Q8NAV1 whole entry, looked up): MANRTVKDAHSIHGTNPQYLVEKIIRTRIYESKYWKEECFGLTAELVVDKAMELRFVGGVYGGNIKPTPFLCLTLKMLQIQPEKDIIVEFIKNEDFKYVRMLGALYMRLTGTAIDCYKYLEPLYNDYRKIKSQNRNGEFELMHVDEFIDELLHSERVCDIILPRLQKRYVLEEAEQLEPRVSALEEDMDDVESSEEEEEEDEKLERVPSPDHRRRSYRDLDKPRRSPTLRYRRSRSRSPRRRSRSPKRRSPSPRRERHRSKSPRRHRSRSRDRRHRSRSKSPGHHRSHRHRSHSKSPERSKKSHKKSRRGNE
inactive: [1] 0.005 | [2] -0.023 | [3] -0.058 | [4] 0.017 | Nexturastat A 0.019 | vemurafenib -0.118 | [5] -0.089 | [6] 0.065 | givinostat 0.005 | barasertib -0.024

PEX13 (UniProt Q92968)
inactive: [1] 0.052 | [2] -0.101 | [3] 0.033 | [4] -0.02 | Nexturastat A 0.116 | vemurafenib -0.033 | [5] 0.033 | [6] -0.142 | givinostat -0.034 | barasertib 0.044

PKM (UniProt P14618)
inactive: [1] -0.013 | [2] -0.005 | [3] 0.001 | [4] 0.014 | Nexturastat A -0.054 | vemurafenib -0.012 | [5] -0.01 | [6] -0.023 | givinostat 0 | barasertib -0.011

PSMD9 (UniProt O00233)
inactive: [1] -0.012 | [2] 0.018 | [3] 0.021 | [4] 0.012 | Nexturastat A -0.068 | vemurafenib -0.014 | [5] -0.021 | [6] -0.016 | givinostat -0.004 | barasertib 0

PPID (UniProt Q08752)
UniProt Q08752, sequence (Q08752 whole entry, looked up): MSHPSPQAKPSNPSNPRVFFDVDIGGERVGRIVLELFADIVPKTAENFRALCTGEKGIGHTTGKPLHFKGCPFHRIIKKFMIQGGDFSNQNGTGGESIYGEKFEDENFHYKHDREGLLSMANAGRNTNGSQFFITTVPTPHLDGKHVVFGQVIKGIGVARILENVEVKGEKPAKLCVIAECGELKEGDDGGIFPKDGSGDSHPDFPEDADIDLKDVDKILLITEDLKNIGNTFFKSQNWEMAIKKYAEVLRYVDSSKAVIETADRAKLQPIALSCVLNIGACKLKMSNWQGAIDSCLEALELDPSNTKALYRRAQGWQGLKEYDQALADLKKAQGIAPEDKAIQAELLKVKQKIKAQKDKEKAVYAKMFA
inactive: [1] 0.011 | [2] -0.047 | [3] 0.091 | [4] 0.005 | Nexturastat A 0.008 | vemurafenib 0.097 | [5] 0.105 | [6] 0.104 | givinostat 0.122 | barasertib 0.057

PSMC5 (UniProt P62195)
inactive: [1] 0.014 | [2] 0.011 | [3] -0.029 | [4] -0.05 | Nexturastat A 0.003 | vemurafenib -0.048 | [5] -0.053 | [6] 0.032 | givinostat -0.082 | barasertib -0.034

PIP4K2C (UniProt Q8TBX8)
inactive: [1] -0.003 | [2] -0.06 | [3] 0.073 | [4] 0.007 | Nexturastat A -0.046 | vemurafenib -0.035 | [5] 0 | [6] -0.029 | givinostat -0.047 | barasertib -0.016

POLR2G (UniProt P62487)
inactive: [1] 0.025 | [2] -0.033 | [3] 0.059 | [4] 0.057 | Nexturastat A -0.015 | vemurafenib -0.022 | [5] 0.009 | [6] -0.038 | givinostat -0.094 | barasertib -0.019

PPT2 isoform 3 (UniProt Q9UMR5)
UniProt Q9UMR5, sequence (Q9UMR5 whole entry, looked up): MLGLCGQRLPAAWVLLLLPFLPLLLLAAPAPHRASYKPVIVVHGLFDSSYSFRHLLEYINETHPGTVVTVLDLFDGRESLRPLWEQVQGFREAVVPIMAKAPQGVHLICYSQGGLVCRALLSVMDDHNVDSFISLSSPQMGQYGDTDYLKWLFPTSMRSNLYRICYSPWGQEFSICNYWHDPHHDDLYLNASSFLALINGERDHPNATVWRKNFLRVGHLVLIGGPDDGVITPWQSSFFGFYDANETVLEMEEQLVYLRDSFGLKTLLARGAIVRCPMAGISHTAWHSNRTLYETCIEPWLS
inactive: [1] -0.064 | [2] -0.002 | [3] 0.025 | [4] 0.078 | Nexturastat A 0 | vemurafenib -0.001 | [5] 0.052 | [6] 0.002 | givinostat 0.041 | barasertib -0.017

PKN1 isoform 2 (UniProt Q16512)
UniProt Q16512, sequence (Q16512 whole entry, looked up): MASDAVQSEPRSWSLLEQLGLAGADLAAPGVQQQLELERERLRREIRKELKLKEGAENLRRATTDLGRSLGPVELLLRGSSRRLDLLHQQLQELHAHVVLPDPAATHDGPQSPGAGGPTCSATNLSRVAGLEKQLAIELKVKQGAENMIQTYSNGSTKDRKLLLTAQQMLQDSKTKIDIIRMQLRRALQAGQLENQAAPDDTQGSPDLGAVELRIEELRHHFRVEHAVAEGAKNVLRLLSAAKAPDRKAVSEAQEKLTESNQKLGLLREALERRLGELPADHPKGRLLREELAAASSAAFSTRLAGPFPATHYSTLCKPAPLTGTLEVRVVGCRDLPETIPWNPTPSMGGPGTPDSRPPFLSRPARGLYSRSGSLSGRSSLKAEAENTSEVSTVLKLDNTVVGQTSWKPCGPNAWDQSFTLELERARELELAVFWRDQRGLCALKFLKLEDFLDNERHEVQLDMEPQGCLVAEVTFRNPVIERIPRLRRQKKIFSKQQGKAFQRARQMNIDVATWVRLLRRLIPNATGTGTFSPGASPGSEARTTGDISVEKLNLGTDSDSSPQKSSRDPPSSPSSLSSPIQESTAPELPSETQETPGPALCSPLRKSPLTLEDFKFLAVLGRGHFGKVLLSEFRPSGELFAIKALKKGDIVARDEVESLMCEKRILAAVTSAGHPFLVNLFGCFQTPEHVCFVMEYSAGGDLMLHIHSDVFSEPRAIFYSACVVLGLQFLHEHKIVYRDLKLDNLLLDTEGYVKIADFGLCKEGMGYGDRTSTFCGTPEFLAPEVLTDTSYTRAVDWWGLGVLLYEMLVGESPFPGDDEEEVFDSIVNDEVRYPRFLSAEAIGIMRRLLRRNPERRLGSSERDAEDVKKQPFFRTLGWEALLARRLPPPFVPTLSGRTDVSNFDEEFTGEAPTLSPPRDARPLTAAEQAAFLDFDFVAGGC
inactive: [1] 0.01 | [2] 0.002 | [3] 0.019 | [4] 0.014 | Nexturastat A 0.053 | vemurafenib 0.023 | [5] 0.03 | [6] 0.022 | givinostat 0.059 | barasertib 0.03

PHKG2 (UniProt P15735)
inactive: [1] 0.012 | [2] -0.007 | [3] -0.083 | [4] -0.031 | Nexturastat A 0.002 | vemurafenib -0.003 | [5] -0.004 | [6] 0 | givinostat 0.01 | barasertib -0.079

PTDSS1 (UniProt P48651)
inactive: [1] 0.005 | [2] -0.006 | [3] 0.08 | [4] -0.01 | Nexturastat A 0.192 | vemurafenib -0.055 | [5] 0.019 | [6] -0.007 | givinostat 0.072 | barasertib 0.03

POLR3D (UniProt P05423)
inactive: [1] -0.078 | [2] 0.014 | [3] -0.01 | [4] -0.023 | Nexturastat A 0.153 | vemurafenib 0.03 | [5] 0.055 | [6] 0.104 | givinostat 0.065 | barasertib 0.098

PRKAR1A (UniProt P10644)
inactive: [1] 0.15 | [2] -0.051 | [3] 0.059 | [4] -0.103 | Nexturastat A 0.053 | vemurafenib -0.028 | [5] -0.085 | [6] 0.203 | givinostat 0.055 | barasertib -0.01

PGGHG (UniProt Q32M88)
UniProt Q32M88, sequence (Q32M88 whole entry, looked up): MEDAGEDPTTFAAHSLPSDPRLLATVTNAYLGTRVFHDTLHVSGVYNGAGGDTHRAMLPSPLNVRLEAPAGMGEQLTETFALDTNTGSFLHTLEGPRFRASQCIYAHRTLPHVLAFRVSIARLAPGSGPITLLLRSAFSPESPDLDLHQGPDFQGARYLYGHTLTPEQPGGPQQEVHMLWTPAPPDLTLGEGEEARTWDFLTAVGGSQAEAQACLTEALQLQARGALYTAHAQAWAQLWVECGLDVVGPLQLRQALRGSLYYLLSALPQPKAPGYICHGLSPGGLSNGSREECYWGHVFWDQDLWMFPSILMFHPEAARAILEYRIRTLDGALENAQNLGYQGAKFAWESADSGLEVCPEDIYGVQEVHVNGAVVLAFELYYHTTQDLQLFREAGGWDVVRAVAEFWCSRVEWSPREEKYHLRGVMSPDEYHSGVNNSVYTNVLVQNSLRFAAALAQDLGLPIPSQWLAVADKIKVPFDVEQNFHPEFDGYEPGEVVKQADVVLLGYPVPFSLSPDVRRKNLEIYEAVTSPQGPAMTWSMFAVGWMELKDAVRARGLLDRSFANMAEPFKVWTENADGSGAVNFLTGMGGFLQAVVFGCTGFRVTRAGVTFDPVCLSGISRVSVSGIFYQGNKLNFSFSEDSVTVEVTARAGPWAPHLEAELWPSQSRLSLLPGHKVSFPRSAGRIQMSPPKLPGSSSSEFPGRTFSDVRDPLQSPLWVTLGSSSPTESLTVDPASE
inactive: [1] 0.017 | [2] -0.127 | [3] 0.197 | [4] -0.003 | Nexturastat A 0 | vemurafenib -0.044 | [5] -0.091 | [6] -0.175 | givinostat -0.003 | barasertib 0.001

PPP1R12A (UniProt O14974)
inactive: [1] -0.012 | [2] -0.036 | [3] 0.046 | [4] 0.045 | Nexturastat A 0.001 | vemurafenib 0.015 | [5] 0.073 | [6] -0.032 | givinostat 0.048 | barasertib 0.066

PBK (UniProt Q96KB5)
UniProt Q96KB5, sequence (Q96KB5 whole entry, looked up): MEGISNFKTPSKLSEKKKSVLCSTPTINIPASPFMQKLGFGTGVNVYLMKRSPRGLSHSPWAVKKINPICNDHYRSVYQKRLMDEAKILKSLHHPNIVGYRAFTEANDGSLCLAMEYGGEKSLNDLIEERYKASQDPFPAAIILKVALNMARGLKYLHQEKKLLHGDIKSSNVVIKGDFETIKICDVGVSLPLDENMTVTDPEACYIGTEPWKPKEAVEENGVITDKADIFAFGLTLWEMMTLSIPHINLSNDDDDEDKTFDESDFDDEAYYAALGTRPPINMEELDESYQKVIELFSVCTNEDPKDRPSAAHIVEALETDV
inactive: [1] 0.01 | [2] -0.056 | [3] 0.069 | [4] -0.001 | Nexturastat A 0.037 | vemurafenib 0.124 | [5] 0.14 | [6] 0.144 | givinostat 0.143 | barasertib 0.145

PTGES3 (UniProt Q15185)
inactive: [1] 0.039 | [2] -0.073 | [3] 0.044 | [4] 0.078 | Nexturastat A -0.046 | vemurafenib 0.032 | [5] 0.111 | [6] 0.034 | givinostat 0.026 | barasertib 0.064

PIP4P1 isoform 2 (UniProt Q86T03)
UniProt Q86T03, sequence (Q86T03 whole entry, looked up): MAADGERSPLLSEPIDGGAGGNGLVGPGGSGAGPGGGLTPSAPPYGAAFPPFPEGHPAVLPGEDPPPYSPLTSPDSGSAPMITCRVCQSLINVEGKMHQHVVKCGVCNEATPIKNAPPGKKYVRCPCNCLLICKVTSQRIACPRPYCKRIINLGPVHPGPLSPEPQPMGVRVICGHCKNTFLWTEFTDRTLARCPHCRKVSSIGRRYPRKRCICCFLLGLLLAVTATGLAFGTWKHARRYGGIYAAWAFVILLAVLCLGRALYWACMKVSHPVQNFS
inactive: [1] -0.018 | [2] -0.001 | [3] -0.019 | [4] 0.039 | Nexturastat A 0.035 | vemurafenib -0.198 | [5] -0.063 | [6] -0.002 | givinostat -0.037 | barasertib 0.001

POLR2M (UniProt P0CAP2)
UniProt P0CAP2, sequence (P0CAP2 whole entry, looked up): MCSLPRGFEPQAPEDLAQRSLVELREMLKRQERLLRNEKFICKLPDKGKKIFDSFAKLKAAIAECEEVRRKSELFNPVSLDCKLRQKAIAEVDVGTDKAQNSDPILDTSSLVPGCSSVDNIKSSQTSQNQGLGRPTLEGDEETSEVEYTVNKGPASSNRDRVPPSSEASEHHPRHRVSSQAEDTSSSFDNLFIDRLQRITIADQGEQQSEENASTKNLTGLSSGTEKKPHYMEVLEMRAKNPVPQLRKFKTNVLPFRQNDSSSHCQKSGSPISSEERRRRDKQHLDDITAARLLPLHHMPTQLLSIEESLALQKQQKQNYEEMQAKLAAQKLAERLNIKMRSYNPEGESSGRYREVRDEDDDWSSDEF
inactive: [1] 0.007 | [2] -0.014 | [3] 0.027 | [4] 0 | Nexturastat A -0.019 | vemurafenib 0.021 | [5] -0.062 | [6] 0 | givinostat -0.031 | barasertib -0.009

PTPMT1 (UniProt Q8WUK0)
inactive: [1] 0.043 | [2] -0.019 | [3] 0.025 | [4] 0.025 | Nexturastat A -0.114 | vemurafenib -0.047 | [5] 0.031 | [6] -0.029 | givinostat -0.029 | barasertib 0.041

POTEI (UniProt P0CG38)
UniProt P0CG38, sequence (P0CG38 whole entry, looked up): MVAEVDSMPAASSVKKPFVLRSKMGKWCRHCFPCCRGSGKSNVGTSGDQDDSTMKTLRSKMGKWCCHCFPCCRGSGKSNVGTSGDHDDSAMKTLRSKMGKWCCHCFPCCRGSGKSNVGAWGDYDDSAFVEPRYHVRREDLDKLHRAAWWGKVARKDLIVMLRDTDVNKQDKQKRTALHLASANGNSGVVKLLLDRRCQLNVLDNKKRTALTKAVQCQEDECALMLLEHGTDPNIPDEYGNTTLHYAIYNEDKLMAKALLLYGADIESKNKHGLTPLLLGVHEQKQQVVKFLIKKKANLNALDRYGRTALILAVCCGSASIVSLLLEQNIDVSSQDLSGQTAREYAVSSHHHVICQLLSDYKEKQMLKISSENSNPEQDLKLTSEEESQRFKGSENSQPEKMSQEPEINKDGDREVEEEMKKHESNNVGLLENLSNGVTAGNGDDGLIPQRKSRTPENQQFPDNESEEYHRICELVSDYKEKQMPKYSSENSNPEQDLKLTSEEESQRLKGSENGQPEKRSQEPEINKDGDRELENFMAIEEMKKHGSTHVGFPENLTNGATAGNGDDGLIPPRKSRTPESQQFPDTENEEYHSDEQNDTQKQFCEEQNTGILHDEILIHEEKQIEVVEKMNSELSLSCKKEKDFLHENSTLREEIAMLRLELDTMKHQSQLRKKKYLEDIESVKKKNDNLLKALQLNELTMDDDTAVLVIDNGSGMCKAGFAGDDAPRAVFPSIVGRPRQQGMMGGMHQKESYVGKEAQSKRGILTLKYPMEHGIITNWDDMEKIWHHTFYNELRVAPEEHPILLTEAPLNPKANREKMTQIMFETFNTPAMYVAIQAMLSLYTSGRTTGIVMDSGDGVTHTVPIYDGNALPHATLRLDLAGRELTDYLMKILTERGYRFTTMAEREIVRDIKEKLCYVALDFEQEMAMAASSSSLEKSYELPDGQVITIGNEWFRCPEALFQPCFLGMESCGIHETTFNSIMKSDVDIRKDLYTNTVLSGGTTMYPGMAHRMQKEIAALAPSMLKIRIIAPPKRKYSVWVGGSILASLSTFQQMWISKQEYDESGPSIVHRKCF
inactive: [1] 0.056 | [2] -0.035 | [3] -0.012 | [4] 0.052 | Nexturastat A -0.071 | vemurafenib 0.08 | [5] 0.014 | [6] -0.072 | givinostat -0.018 | barasertib 0

PGGT1B (UniProt P53609)
inactive: [1] -0.062 | [2] 0.006 | [3] 0.002 | [4] 0.035 | Nexturastat A -0.073 | vemurafenib -0.022 | [5] -0.023 | [6] -0.025 | givinostat 0.009 | barasertib 0.035

POLR2I (UniProt P36954)
inactive: [1] -0.063 | [2] -0.011 | [3] -0.015 | [4] 0.001 | Nexturastat A 0.055 | vemurafenib -0.086 | [5] -0.081 | [6] -0.057 | givinostat -0.151 | barasertib 0.085

PNPLA8 (UniProt Q9NP80)
inactive: [1] 0.001 | [2] 0.026 | [3] 0.007 | [4] -0.027 | Nexturastat A 0.041 | vemurafenib -0.002 | [5] -0.005 | [6] 0.084 | givinostat 0.067 | barasertib 0.066

PTTG1 (UniProt O95997)
inactive: [1] 0.007 | [2] -0.353 | [3] 0.02 | [4] -0.077 | Nexturastat A 0.098 | vemurafenib -0.081 | [5] -0.045 | [6] -0.021 | givinostat 0.068 | barasertib 0.023
